An excerpt weighted towards active compounds, which were near 12% of everything screened.
HP1b chromo inh = inhibitors of HP1-beta chromodomain binding to methylated histone tails; AlphaScreen HP1-beta / biotin-H3K9me3 peptide binding; AID 540317; hit rate 0.56% among 390,000; Potency, µM (top dose mostly 114 µM), for inactives: top-dose activity change, negative = inhibition, actives largely listed as inhibitors; P83916; further: nearly all actives have a fitted effect of over 70% in size
Target sequence (P83916 whole entry, looked up): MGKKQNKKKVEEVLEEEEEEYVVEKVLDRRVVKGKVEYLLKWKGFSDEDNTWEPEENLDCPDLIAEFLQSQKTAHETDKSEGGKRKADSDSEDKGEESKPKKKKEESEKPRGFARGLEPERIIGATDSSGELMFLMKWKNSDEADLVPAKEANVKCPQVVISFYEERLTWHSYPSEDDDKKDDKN
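AlphaScreen: HP1-beta (50 nM) preformed 30 min with biotin-H3(1-18)K9me3 peptide (50 nM) in PBS pH 7.4, 0.01% Tween-20. Compound added for 30 min at RT, then streptavidin donor/nickel chelate acceptor beads (10 ug/mL) for 30 min.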
L3MBTL1 inh = L3MBTL1 (human) inhibition. AlphaScreen L3MBTL1–H3K9me1 peptide binding. AID 485360. Q9Y468. hit rate 0.66% among 230,000. Potency, µM (titrated, usually from 57.1 µM), inactives show at the highest dose activity, negative = inhibition, hits mostly inhibitors; further: on the % scale 0 is the no-effect control and ±100 the full control effect; nearly all actives have a fitted effect of over 60% in size
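AlphaScreen proximity signal between nickel-chelate acceptor and streptavidin donor beads (final 10 ug/mL) reports binding of 50 nM L3MBTL1 to 75 nM biotin-H3 K9me1 peptide; complex incubated with compounds 30 min at room temperature; cefsulodin titration as control.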
JMJD2A Tudor inh = blocks the human JMJD2A Tudor domain; hit rate 4.4% among 390,000; Potency, µM (titrated, usually from 114 µM), without a hit: at the top dose activity change, negative = inhibition, usual class: inhibitors; O75164; AlphaScreen JMJD2A-Tudor / H3K4me3 peptide binding; further: on the % scale 0 is the no-effect control and ±100 the full control effect; nearly all actives have a fitted effect of over 50% in size
G9a inh = G9a (human) methyltransferase inhibition. G9a H3K9 monomethylation, AlphaScreen, 2 h. Q96KQ7. Potency, µM (titrated, usually from 102 µM), for inactives: at the top dose activity, negative = inhibition, most hits filed as inhibitors. AID 504332. hit rate 8.8% among 350,000; further: on the % scale 0 is the no-effect control and ±100 the full control effect; nearly all actives have a fitted effect of over 75% in size
Target sequence (Q96KQ7 913-1193 limits assumed): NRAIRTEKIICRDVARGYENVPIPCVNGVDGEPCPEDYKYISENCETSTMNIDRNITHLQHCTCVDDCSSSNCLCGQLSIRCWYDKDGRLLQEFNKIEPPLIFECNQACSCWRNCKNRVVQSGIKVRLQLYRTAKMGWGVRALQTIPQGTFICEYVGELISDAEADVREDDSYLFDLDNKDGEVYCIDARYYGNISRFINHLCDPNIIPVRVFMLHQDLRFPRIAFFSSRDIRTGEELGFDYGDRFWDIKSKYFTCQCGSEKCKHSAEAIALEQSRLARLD
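Enzyme 20 nM + cpd, 15 min RT; add b-H3K9 pep 500 nM / SAM 20 uM; 2 h RT; anti-H3K9me1 Ab 0.5 ug/mL + SA donor / anti-rabbit acceptor beads 20 ug/mL each, 10 min; AlphaScreen read.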
BAZ2B inh = blocks human BAZ2B; AlphaScreen BAZ2B-H3K14Ac peptide displacement; Potency, µM (titrated, usually from 114 µM), for the others: at the top dose activity change, negative = inhibition, hits mostly inhibitors; hit rate 4.4% among 360,000; AID 504333; further: on the % scale 0 is the no-effect control and ±100 the full control effect; nearly all actives have a fitted effect of over 60% in size
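BAZ2B (50 nM) with biotin-H3(5-23)K14Ac peptide (50 nM) in PBS pH 7.4, 0.01% Tween-20, preformed 30 min, then compound 30 min at room temperature; top concentration 110uM. AlphaScreen streptavidin donor/nickel chelate acceptor beads (10 ug/mL final), 20 min dark, signal read.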
Sfp PPTase inh = Sfp phosphopantetheinyl transferase inhibition; Q9F4F7; Biochemical Sfp PPTase activity, qHTS; Potency, µM, for the others: largest response in the series, negative = inhibition, usual class: inhibitors; hit rate 3.5% among 310,000; AID 1490;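 further: the enzyme is Sfp with the accession as filed and its product quenches rhodamine fluorescence; 0% = enzyme reaction without inhibitor and -100% = no enzyme wells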
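Fluorescence-quenching assay: 15 nM Sfp-PPTase preincubated 15 min at room temperature with compound, then 5 uM rhodamine-CoA and 12.5 uM BHQ-2-labelled YbbR peptide added. Fluorescence (ex 525/em 598 nm) read at start and after 30 min; difference gives rate.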
The depositor's hits bear a star; ? = inconclusive; / = no result shown; [ ] = dose if it differs, or a comment. The call rests on the fitted dose curve; in most records, active means well fitted curve in the direction sought with a large enough effect; inconclusive means small, poorly fitted or top-dose-only effect, or another doubt; inactive means no such curve, though single readings can be large; an effect the other way counts as inactive or inconclusive. Potency means the concentration at half of the fitted maximal effect.

SMILES	HP1b chromo inh	L3MBTL1 inh	JMJD2A Tudor inh	G9a inh	BAZ2B inh	Sfp PPTase inh
COc1ccc(-c2cc(C(F)F)n3ncc(C(=O)Nc4cc(C)on4)c3n2)cc1	9.7%	-0.6%	-6.9%	/	79.4µM*	79.4µM*
O=C(CN1CCN(C(=O)c2ccco2)CC1)N1CCc2[nH]c3ccccc3c2C1	25.6%	-0.5%	-14.7%	22.4µM*	-24.0%	35.5µM*
CC(C)(C)NC(=O)C1CCN(c2nc3ccccc3nc2C(F)(F)F)CC1	32.3%	/	-10.4%	-0.7%[59 µM]	0.6%	/
CCCC1(C)SC(NC(C)=O)=NN1C(C)=O (stereo not given)	12.8%	-0.8%	-12.3%	-27.0%	4.3%	12.1%
CCN(c1ccc(Cl)cc1)S(=O)(=O)c1nnc(NC(=O)C2CCCCC2)s1	70.3%	/	-2.6%	27.3%[59 µM]	1.4%	/
CCc1ccc(/C=C2\SC(=S)N(CCCC(=O)Nc3ccc(C(=O)O)cc3)C2=O)cc1	?	/	50.1µM*	-2.8%	35.5µM*	-22.9%
CCn1cnc2c(Nc3ccc(Cc4cccnc4)cc3)nc(C#N)nc21	/	/	-23.3%	/	/	/
O=C(O)c1c[nH]c2c(C(F)(F)F)cccc2c1=O	32.1%	/	25.1µM*	35.5µM*	?	3.8%
Cc1cccc(C(=O)NCc2cn3cccc(C)c3n2)c1	62.9%	/	-18.5%	?	3.3%	/
S=C(Nc1ccc2cn[nH]c2c1)Nc1ccc(Cl)cc1Cl	-22.1%	-8.7%	?	28.2µM*	?	15.8µM*
COC(=O)C1=C(C)N(Cc2ccco2)C(=O)N[C@H]1c1ccccc1	/	-12.7%	/	?	-28.5%	-6.8%
O=C1[C@@H]2Cc3c([nH]c4ccccc34)C(c3ccccc3)N2C(=O)CN1C1CCN(Cc2ccccc2)CC1 (stereo not given in full)	-4.8%	/	?	79.4µM*	31.6µM*	-14.6%
Cc1ccc(CNC(=O)CSc2nc3ccccc3[nH]2)cc1	54.2%	/	-11.6%	25.1µM*	-20.0%	-9.9%
Cc1cccc(C)c1N1CCN(C(=O)N2CCOCC2)CC1	-0.2%	-16.4%	?	35.5µM*	-9.7%	-26.9%
CCOc1ccc(NC(=O)c2c(NCc3sccc3C)sc3c2CCCCC3)cc1	-21.7%	/	?	8.91µM*	-38.1%	/
COC(=O)CN1C(=S)N(c2ccc(Cl)cc2)C(=O)C1CC(=O)Nc1ccc(F)cc1 (stereo not given)	13.8%	-3.7%	-23.2%	50.1µM*	3.4%	-6.6%
Cc1cccc(OC(C)C(=O)Nc2ccc(N3CCCCC3)cc2)c1 (stereo not given)	-21.7%	-15.0%	?	22.4µM*	?	/
O=C(NCCn1c(-c2ccncc2)nc2ccccc21)[C@H]1CCCN1c1nc(CN2CCCCC2)cs1	49.1%	6.8%	-4.8%	-2.1%	-9.0%	16.4%
COc1cccc(CN(C)C(=O)c2ccc(NS(=O)(=O)c3ccc4[nH]c(=O)[nH]c4c3)cc2)c1OC	33.1%	/	-11.7%	7.4%	-12.8%	6.2%
COc1cccc(-c2cncnc2NC2CCNCC2)c1	/	/	/	3.9%[0.501 µM]	/	16.5%
CCOC(=O)c1c(C)nc2ccccc2c1-c1ccccc1	96.1%	0.7%	27.8%	-0.3%[59 µM]	22.3%	79.4µM*
CC(C)(C)c1ccc(S(=O)(=O)NC(Cc2ccccc2)C(=O)O)cc1 (stereo not given)	?	/	-12.2%	79.4µM*	-34.1%	?
COc1ccc(NC(=O)c2c(NCc3cccs3)sc3c2CCCCC3)cc1	-5.2%	/	50.1µM*	7.94µM*	39.8µM*	/
Cc1ccc(S(=O)(=O)Nc2nsc(N)n2)cc1	5.1%	5.5%	1.8%	31.6µM*	-5.6%	35.5µM*
CCC(C(=O)Nc1ccccc1OC)n1nc(C)c2sc3ccccc3c2c1=O (stereo not given)	41.1%	/	-3.0%	?	5.5%	/
Cc1ccc(Cn2c(=O)n(-c3cccc(C(F)(F)F)c3)c(=O)c3c(C)c(C)sc32)c(C)c1	21.1%	/	0.7%	6.5%[59 µM]	1.9%	/
Cc1c(C(c2cccc([N+](=O)[O-])c2O)c2c(C)n(C)n(-c3ccccc3)c2=O)c(=O)n(-c2ccccc2)n1C	36.4%	3.2%	-12.7%	13.2%[12.7 µM]	-6.1%	15.2%
CC(=O)c1ccc(S(=O)(=O)N2CCn3cccc3C2c2ccc(F)c(F)c2)cc1 (stereo not given)	12.4%	/	-19.2%	?	-37.1%	/
